# Assay results published in PubChem BioAssay (NCATS).
# Values joined by “and” are separate entries in the source; they are usually repeats but may differ in a detail not shown here. Equal values may be shown once. Inconclusive results are not listed. Active and inactive are the calls of the source. Unless noted, the call rests on the fitted dose curve; in most records, active means well fitted curve in the direction sought with a large enough effect; inconclusive means small, poorly fitted or top-dose-only effect, or another doubt; inactive means no such curve, though single readings can be large; an effect the other way counts as inactive or inconclusive.
# Key:
# [1] = Primary qHTS for small molecule stabilizers of the endoplasmic reticulum resident proteome: Secreted ER Calcium Modulated Protein (SERCaMP) assay (AID 1508630); conditions: SH-SY5Y GLuc-SERCaMP (Gaussia luciferase released on ER calcium loss) secretion, thapsigargin, luminescence; series mostly up to 38.4 µM; further: on the % scale 0 is the no-effect control and ±100 the full control effect
# How it was run: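 The SH-SY5Y reporter protocol was run at 3 concentrations up to 38.3 uM (primary) or 11 concentrations (follow-up): 16 h compound, 100 nM thapsigargin for 4 h, then extracellular luciferase luminescence.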
# [2] = molecular target: Cytochrome P450 2D6 (Homo sapiens) (UniProt P10635); experiment: Cytochrome P450 family 2 subfamily D member 6 (CYP2D6) small molecule antagonists: luciferase biochemical (cell-free) qHTS assay (AID 1645840; active means well fitted curve in the direction sought with a large enough effect in the repeat runs; an effect the other way counts as inactive or inconclusive; further: nearly all actives have a fitted effect of over 55% in size; further: potency means the concentration at half of the fitted maximal effect; on activity change, negative = inhibition: on the % scale 0 is the no-effect control and ±100 the full control effect); conditions: P450-Glo CYP2D6 enzyme, luciferin luminescence, 1 h; series mostly up to 57.4 µM
# Cytochrome P450 2D6 (Homo sapiens), sequence (P10635 whole entry, looked up): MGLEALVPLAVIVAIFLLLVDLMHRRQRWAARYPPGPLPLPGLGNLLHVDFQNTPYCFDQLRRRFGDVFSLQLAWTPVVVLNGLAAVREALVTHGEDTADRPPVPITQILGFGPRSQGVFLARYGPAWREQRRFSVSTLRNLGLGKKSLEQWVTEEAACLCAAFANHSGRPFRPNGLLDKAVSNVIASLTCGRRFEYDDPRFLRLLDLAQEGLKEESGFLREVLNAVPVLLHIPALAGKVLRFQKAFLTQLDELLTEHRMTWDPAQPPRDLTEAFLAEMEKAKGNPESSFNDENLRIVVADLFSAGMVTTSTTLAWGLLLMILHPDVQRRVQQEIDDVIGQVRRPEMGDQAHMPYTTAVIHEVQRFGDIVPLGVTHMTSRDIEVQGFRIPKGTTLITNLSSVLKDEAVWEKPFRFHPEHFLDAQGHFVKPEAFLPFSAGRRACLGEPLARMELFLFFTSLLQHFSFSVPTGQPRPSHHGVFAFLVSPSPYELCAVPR
# How it was run: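 P450-Glo CYP2D6 system: proluciferin substrate converted by enzyme to luciferin, read by luminescence proportional to activity. Enzyme-substrate mix with compound 10 min at room temperature, then NADPH regeneration 1 h before detection reagent.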
# [3] = molecular target: Cytochrome P450 2C9 (Homo sapiens) (UniProt P11712); experiment: Cytochrome P450 family 2 subfamily C member 9 (CYP2C9) small molecule antagonists: luciferase biochemical (cell-free) qHTS assay (AID 1645842; active means well fitted curve in the direction sought with a large enough effect in the repeat runs; an effect the other way counts as inactive or inconclusive; further: nearly all actives have a fitted effect of over 55% in size; further: potency means the concentration at half of the fitted maximal effect; on activity change, negative = inhibition: on the % scale 0 is the no-effect control and ±100 the full control effect); conditions: P450-Glo CYP2C9 enzyme assay, luciferin luminescence; series mostly up to 57.4 µM
# Cytochrome P450 2C9 (Homo sapiens), sequence (P11712 whole entry, looked up): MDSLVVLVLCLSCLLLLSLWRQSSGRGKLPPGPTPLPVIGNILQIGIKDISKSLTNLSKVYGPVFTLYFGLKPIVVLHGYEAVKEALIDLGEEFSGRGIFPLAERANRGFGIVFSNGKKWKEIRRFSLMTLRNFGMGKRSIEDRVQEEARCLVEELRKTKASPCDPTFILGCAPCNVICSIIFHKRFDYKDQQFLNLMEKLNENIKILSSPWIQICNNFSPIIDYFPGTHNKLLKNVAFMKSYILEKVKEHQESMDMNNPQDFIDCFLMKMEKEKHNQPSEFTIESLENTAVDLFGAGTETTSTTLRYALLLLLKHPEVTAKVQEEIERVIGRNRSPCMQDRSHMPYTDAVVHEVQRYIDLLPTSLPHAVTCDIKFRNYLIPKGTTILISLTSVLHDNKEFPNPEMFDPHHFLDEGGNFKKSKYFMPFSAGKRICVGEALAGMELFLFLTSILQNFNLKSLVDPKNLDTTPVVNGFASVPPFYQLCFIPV
# How it was run: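 P450-Glo CYP2C9 system: proluciferin substrate with enzyme in mix containing 0.4% BSA, 10 min at room temperature, then NADPH regeneration solution added and incubated 1 h at 37C. Detection reagent stopped reaction; luminescence read after 20 min as RLU.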
# [4] = Primary qHTS for inhibitors of nuclear receptor binding SET domain protein 2 (NSD2) in an isogenic RCH-ACV NSD2 p.E1099K mutant (9B) (AID 1645876); conditions: RCH-ACV NSD2 E1099K (9B) viability, CellTiter-Glo, 72 h; series mostly up to 44.9 µM; further: nearly all actives have a fitted effect of over 70% in size; further: potency means the concentration at half of the fitted maximal effect
# [5] = Primary qHTS for inhibitors of nuclear receptor binding SET domain protein 2 (NSD2) in an RCH-ACV wild type WT cells (2C) (AID 1645877); conditions: RCH-ACV (leukaemia line) NSD2 WT (2C) viability, CellTiter-Glo, 72 h; series mostly up to 44.9 µM; further: nearly all actives have a fitted effect of over 70% in size; further: potency means the concentration at half of the fitted maximal effect
# [6] = molecular target: Catechol O-methyltransferase (Homo sapiens) (UniProt P21964); experiment: Confirmatory Screen for Target Class Profiling of Small Molecule Inhibitors of Methyltransferases (AID 1745852; calls by dose curve; further: potency means the concentration at half of the fitted maximal effect; on activity change, negative = inhibition: on the % scale 0 is the no-effect control and ±100 the full control effect); conditions: MTase-Glo luminescence, SAH detection, recombinant enzyme; measured here: COMT max response; stronger effect = lower value
# Catechol O-methyltransferase (Homo sapiens), sequence (P21964 whole entry, looked up): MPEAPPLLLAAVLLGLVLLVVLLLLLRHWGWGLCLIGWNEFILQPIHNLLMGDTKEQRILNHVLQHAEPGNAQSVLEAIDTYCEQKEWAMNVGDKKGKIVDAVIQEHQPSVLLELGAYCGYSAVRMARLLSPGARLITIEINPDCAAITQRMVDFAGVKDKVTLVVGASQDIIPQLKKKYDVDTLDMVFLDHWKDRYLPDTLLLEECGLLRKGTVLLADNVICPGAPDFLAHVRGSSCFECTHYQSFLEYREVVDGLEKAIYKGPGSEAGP
# [7] = molecular target: Guanidinoacetate N-methyltransferase (Homo sapiens) (UniProt Q14353); experiment: as above; conditions: MTase-Glo luminescence, SAH detection, recombinant enzyme
# [8] = molecular target: Rap guanine nucleotide exchange factor 3 (Homo sapiens) (UniProt O95398); experiment: Confirmatory qHTS for antagonist of cAMP-regulated guanine nucleotide exchange factor 3 (EPAC1) (AID 1645880); conditions: EPAC1 Rap1B-BODIPY-GDP exchange, fluorescence; further: potency means the concentration at half of the fitted maximal effect; nearly all actives have a fitted effect of over 55% in size
# Rap guanine nucleotide exchange factor 3 (Homo sapiens), sequence (O95398 whole entry, looked up): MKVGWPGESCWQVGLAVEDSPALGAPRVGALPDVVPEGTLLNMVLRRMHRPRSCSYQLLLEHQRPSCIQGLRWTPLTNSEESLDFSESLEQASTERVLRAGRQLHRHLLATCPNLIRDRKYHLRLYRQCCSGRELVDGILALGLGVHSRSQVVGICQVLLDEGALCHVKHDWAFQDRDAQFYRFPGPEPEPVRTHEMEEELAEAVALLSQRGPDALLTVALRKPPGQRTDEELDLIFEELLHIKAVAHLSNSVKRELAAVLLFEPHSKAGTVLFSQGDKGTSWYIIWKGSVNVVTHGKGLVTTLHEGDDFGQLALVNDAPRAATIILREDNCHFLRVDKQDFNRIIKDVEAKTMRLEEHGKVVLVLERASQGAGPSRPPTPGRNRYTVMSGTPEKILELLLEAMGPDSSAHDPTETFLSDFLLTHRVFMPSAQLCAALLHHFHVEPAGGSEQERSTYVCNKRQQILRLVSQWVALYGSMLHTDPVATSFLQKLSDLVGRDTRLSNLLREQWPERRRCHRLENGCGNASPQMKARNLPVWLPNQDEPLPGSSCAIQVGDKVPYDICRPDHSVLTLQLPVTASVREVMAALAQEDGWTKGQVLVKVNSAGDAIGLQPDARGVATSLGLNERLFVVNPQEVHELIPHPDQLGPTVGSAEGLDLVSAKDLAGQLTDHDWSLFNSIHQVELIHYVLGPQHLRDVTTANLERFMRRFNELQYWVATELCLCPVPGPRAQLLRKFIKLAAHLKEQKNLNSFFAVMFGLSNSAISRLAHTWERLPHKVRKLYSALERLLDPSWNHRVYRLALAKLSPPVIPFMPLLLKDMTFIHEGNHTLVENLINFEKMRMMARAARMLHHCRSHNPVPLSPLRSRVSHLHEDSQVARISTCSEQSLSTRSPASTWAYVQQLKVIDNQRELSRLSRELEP
# How it was run: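 Released BODIPY-GDP fluoresces less than Rap1-bound BODIPY-GDP; the signal is followed at 480/540 nm at 5-min intervals over 30 min, after 5 min at room temperature. Reactions contain 100 nM EPAC1, 250 nM RAP1B-BODIPY-GDP and 50 uM GDP; results are normalized to ATA and DMSO.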
# [9] = molecular target: Rap guanine nucleotide exchange factor 3 (Homo sapiens) (UniProt O95398); experiment: Confirmatory qHTS for agonist of cAMP-regulated guanine nucleotide exchange factor 3 (EPAC1) (AID 1645881); conditions: EPAC1 Rap1B BODIPY-GDP exchange fluorescence, 100% = cAMP control response; series mostly up to 154 µM;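 further: EPAC1 catalysed release of BODIPY-GDP from Rap1B seen as fluorescence loss; nearly all actives have a fitted effect of over 75% in size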
# [10] = molecular target: Rap guanine nucleotide exchange factor 4 (Homo sapiens) (UniProt Q8WZA2); experiment: Confirmatory qHTS for agonist of cAMP-regulated guanine nucleotide exchange factor 4 (EPAC2) (AID 1645884); conditions: EPAC2 GEF activity, Rap1B-BODIPY-GDP fluorescence, percent relative to cAMP agonist control; series mostly up to 154 µM;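 further: nucleotide exchange releases bodipy-GDP from Rap1 and this lowers its fluorescence; on the % scale 0 is the no-effect control and ±100 the full control effect; nearly all actives have a fitted effect of over 65% in size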
# Rap guanine nucleotide exchange factor 4 (Homo sapiens), sequence (Q8WZA2 whole entry, looked up): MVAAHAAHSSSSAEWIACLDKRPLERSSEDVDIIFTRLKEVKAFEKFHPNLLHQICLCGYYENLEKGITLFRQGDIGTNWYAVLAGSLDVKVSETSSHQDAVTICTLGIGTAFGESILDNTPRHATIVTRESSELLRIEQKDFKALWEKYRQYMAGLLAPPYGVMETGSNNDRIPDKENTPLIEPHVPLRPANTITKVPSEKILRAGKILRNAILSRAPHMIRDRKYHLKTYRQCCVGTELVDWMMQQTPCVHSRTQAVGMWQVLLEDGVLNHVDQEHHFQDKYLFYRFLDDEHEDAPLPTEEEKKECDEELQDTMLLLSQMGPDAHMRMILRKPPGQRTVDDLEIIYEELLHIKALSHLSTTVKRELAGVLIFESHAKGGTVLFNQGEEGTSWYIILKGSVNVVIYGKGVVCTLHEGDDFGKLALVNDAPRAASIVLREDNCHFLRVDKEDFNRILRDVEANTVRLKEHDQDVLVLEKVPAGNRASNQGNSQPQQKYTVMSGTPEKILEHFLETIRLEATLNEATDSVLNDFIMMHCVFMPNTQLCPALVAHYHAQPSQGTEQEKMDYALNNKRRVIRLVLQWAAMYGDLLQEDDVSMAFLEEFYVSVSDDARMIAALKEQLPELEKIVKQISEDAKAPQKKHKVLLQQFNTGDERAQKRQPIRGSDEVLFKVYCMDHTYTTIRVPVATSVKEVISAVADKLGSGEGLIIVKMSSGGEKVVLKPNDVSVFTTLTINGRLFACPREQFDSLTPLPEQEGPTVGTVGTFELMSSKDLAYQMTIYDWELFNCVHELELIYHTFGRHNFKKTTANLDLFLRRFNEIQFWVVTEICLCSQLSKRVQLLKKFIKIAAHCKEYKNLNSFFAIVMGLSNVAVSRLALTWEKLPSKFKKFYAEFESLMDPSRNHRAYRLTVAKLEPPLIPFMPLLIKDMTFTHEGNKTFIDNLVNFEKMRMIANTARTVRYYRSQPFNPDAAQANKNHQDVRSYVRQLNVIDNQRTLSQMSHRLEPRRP
# [11] = molecular target: Rap guanine nucleotide exchange factor 4 (Homo sapiens) (UniProt Q8WZA2); experiment: Confirmatory qHTS for antagonist of cAMP-regulated guanine nucleotide exchange factor 4 (EPAC2) (AID 1645885); conditions: EPAC2 Rap1B-BODIPY-GDP exchange fluorescence, biochemical; further: potency means the concentration at half of the fitted maximal effect; nearly all actives have a fitted effect of over 25% in size
# [12] = molecular target: Rap guanine nucleotide exchange factor 3 (Homo sapiens) (UniProt O95398); experiment: Counterscreen qHTS for antagonist of cAMP-regulated guanine nucleotide exchange factor 3 (EPAC1) (AID 1645888); conditions: Rap1B-BODIPY-GDP nucleotide exchange, fluorescence; series mostly up to 154 µM; further: % of control where 0% means no effect
# How it was run: (§1)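 Rap1B–BODIPY-GDP (250 nM) with 50 uM GDP; compounds pin-transferred to 9.74 nM–152 uM final (activator) or from 7.32 nM upwards (inhibitor). Fluorescence Ex/Em 480/540 nm read at 5 and 30 min, then after adding cAMP or buffer, at room temperature.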
# [13] = molecular target: Rap guanine nucleotide exchange factor 3 (Homo sapiens) (UniProt O95398); experiment: Counterscreen qHTS for agonist of cAMP-regulated guanine nucleotide exchange factor 3 (EPAC1) (AID 1645889); conditions: EPAC1 Rap1B-BODIPY-GDP exchange, fluorescence; series mostly up to 154 µM; further: % of control where 0% means no effect; nearly all actives have a fitted effect of over 40% in size
# How it was run: as §1
# [14] = molecular target: N-terminal Xaa-Pro-Lys N-methyltransferase 1 (Homo sapiens) (UniProt Q9BV86); experiment: Confirmatory qHTS for Inhibitors of N-terminal methyltransferase 1 (NTMT1): MTaseGlo Assay (AID 1645874); conditions: NTMT1 enzyme, MTase-Glo SAH luminescence; series mostly up to 100 µM;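 further: luminescence from SAH made as NTMT1 methylates SPKRIA peptide using SAM; 0% = DMSO control and -100% = no-enzyme control; nearly all actives have a fitted effect of over 65% in size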
# N-terminal Xaa-Pro-Lys N-methyltransferase 1 (Homo sapiens), sequence (Q9BV86 whole entry, looked up): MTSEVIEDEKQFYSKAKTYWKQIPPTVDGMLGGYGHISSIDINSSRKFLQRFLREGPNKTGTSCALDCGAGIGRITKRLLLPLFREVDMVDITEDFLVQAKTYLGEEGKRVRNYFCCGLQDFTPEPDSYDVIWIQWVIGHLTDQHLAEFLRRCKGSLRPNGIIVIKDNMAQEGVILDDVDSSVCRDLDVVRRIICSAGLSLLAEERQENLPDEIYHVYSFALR
# How it was run: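 Enzyme mix (125 nM NTMT1, 100 uM SAM) + compound, 15 min RT; + 1 uM SPKRIA, 30 min RT, dark; MTase-Glo reagent 30 min, detection solution 30 min; luminescence. % inhibition vs no-enzyme/DMSO controls, 4-parameter Hill fit.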
# [15] = activity change, negative = inhibition: at 57.3 µM (top of the series) unless noted
smiles,measurement,setting,value
CNC(=O)c1cc(Oc2ccc(NC(=O)Nc3cc(C(C)(C)C)nn3-c3ccc4ncccc4c3)c(F)c2)ccn1,Potency,[1],inactive
same,Potency,[2],inactive
same,Potency,[3],6.74 µM (active)
same,Potency,[4],3.65 µM (active) and 4.17 µM (active)
same,Potency,[5],7.28 µM (active) and 5.25 µM (active)
COc1ccc(C(=O)CC2(O)C(=O)Nc3c(Cl)ccc(Cl)c32)cc1 (centres undefined),Potency,[1],inactive
same,Potency,[2],inactive
same,Potency,[3],16.9 µM (active) and 15.1 µM (active)
same,Potency,[4],2.58 µM (active)
same,Potency,[5],1.83 µM (active)
CNC(=O)c1nn(C)c2c1C(C)(C)Cc1cnc(Nc3ccc(N4CCN(C)CC4)cc3)nc1-2,Potency,[1],inactive
same,Potency,[2],inactive
same,Potency,[3],21.3 µM (active)
same,Potency,[4],515 nM (active) and 662 nM (active)
same,Potency,[5],409 nM (active) and 417 nM (active)
O=C(Nc1ncc(-c2cc(C(F)F)nn2-c2c(Cl)cccc2Cl)s1)C1CC1,Potency,[1],inactive
same,Potency,[2],10.7 µM (active)
same,Potency,[3],6.74 µM (active)
same,Potency,[4],0.934 µM (active)
same,Potency,[5],0.417 µM (active)
COC(=O)c1ccc2c(C(=Nc3ccc(N(C)C(=O)CN4CCN(C)CC4)cc3)c3ccccc3)c(O)[nH]c2c1,Potency,[1],inactive
same,Potency,[2],inactive
same,Potency,[3],inactive
same,Potency,[4],1.83 µM (active) and 2.63 µM (active)
same,Potency,[5],2.3 µM (active) and 3.32 µM (active)
COc1cc(C)c(Sc2cnc(NC(=O)c3ccc(CNC(C)C(C)C)cc3)s2)cc1C(=O)N1CCN(C(C)=O)CC1 (centres undefined),Potency,[1],inactive
same,Potency,[2],21.3 µM (active)
same,Potency,[3],0.536 µM (active)
same,Potency,[4],8.33 µM (active) and 7.28 µM (active)
same,Potency,[5],8.33 µM (active) and 5.78 µM (active)
CCCn1c(=O)c2[nH]c(-c3cnn(Cc4cccc(C(F)(F)F)c4)c3)nc2n(CC)c1=O,Potency,[1],inactive
same,Potency,[2],inactive
same,Potency,[3],inactive
same,Potency,[4],inactive
same,Potency,[5],inactive
C=CC(=O)Nc1cccc(Oc2nc(Nc3ccc(N4CCN(C)CC4)cc3)ncc2Cl)c1,Potency,[1],inactive
same,Potency,[2],19 µM (active)
same,Potency,[3],2.39 µM (active)
same,Potency,[4],728 nM (active) and 2.09 µM (active)
same,Potency,[5],649 nM (active) and 1.32 µM (active)
same,activity,[6],-18%
same,Potency,[7]; [15],27.1 µM (active)
Nc1ncnc2c1c(-c1cccc(OCc3ccccc3)c1)cn2C1CC(CN2CCCC2)C1 (centres undefined),Potency,[1],inactive
same,Potency,[2],12 µM (active)
same,Potency,[3],16.9 µM (active)
same,Potency,[4],11.8 µM (active)
same,Potency,[5],10.5 µM (active)
same,activity,[6],-58.1%
same,Potency,[7]; [15],27.1 µM (active)
c1ccc2c(CCNc3ccc(Nc4ccncc4)cc3)c[nH]c2c1,Potency,[1],inactive
same,Potency,[2],0.477 µM (active)
same,Potency,[3],2.68 µM (active)
same,Potency,[4],728 nM (active) and 332 nM (active)
same,Potency,[5],578 nM (active) and 296 nM (active)
Cc1cc(Nc2nc(N[C@@H](C)c3ccc(F)cc3)c(C#N)cc2F)n[nH]1,Potency,[1],inactive
same,Potency,[2],26.8 µM (active)
same,Potency,[3],1.9 µM (active)
same,Potency,[4],578 nM (active) and 934 nM (active)
same,Potency,[5],578 nM (active) and 742 nM (active)
same,activity,[6],-4.92%
same,"activity change, negative = inhibition",[7]; [15],0%
C=CC(=O)Nc1cccc(Oc2nc(Nc3ccc(N4CCN(C)CC4)cc3OC)ncc2Cl)c1,Potency,[1],inactive
same,Potency,[2],23.9 µM (active)
same,Potency,[3],13.5 µM (active)
same,Potency,[4],5.15 µM (active) and 8.33 µM (active)
same,Potency,[5],5.15 µM (active) and 8.33 µM (active)
Cc1coc2c1C(=O)C(=O)c1c-2ccc2c1CCCC2(C)C,Potency,[8],53.6 µM (active)
same,outcome,[9],inactive
same,outcome,[10],inactive
same,Potency,[11],30.1 µM (active)
same,outcome,[12],inactive
same,outcome,[13],inactive
COc1cc(C(=O)NS(=O)(=O)c2ccccc2C)ccc1Cc1cn(C)c2ccc(NC(=O)OC3CCCC3)cc12,Potency,[8],25 µM (active)
same,outcome,[9],inactive
same,outcome,[10],inactive
same,Potency,[11],49.4 µM (active)
CCn1cc(-c2ccnc3[nH]c(-c4cccc(CN(C)C)c4)cc23)c(-c2ccc(NC(=O)N(C)C)cc2)n1,"activity change, negative = inhibition",[7]; at 29.8 µM (top of the series),2.9%
same,"activity change, negative = inhibition",[7]; at 57.3 µM (top of the series),-1.45%
Cc1ccc(-c2ncn(-c3ccc(Nc4nccc(-c5cccc(N6CCOCC6)c5)n4)cc3)n2)cn1,Potency,[1],inactive
same,Potency,[4],1.05 µM (active)
same,Potency,[5],0.662 µM (active)
COC(=O)Nc1nc2ccc(C(=O)c3ccc(F)cc3)cc2[nH]1,Potency,[1],inactive
same,Potency,[4],1.29 µM (active) and 468 nM (active)
same,Potency,[5],1.03 µM (active) and 372 nM (active)
CCN1CCN(CC(=O)Nc2ccc(-c3cccc4c(=O)cc(N5CCOCC5)oc34)c3sc4ccccc4c23)CC1,Potency,[1],inactive
same,Potency,[4],66.8 nM (active) and 257 nM (active)
same,Potency,[5],94.4 nM (active) and 257 nM (active)
CN[C@H]1CCc2cc(OC)c(OC)c(OC)c2-c2ccc(OC)c(=O)cc21,Potency,[1],inactive
same,Potency,[4],0.105 µM (active)
same,Potency,[5],0.118 µM (active)
CCN1CCN(Cc2ccc(-c3cc4c(N[C@H](C)c5ccccc5)ncnc4[nH]3)cc2)CC1,Potency,[1],inactive
same,Potency,[4],9.34 µM (active)
same,Potency,[5],7.42 µM (active)
COc1cc2c(NC3CCN(C(C)C)CC3)nc(C3CCCCC3)nc2cc1OCCCN1CCCC1,Potency,[1],inactive
same,Potency,[14],inactive
same,Potency,[4],9.16 µM (active) and 8.33 µM (active)
same,Potency,[5],11.5 µM (active) and 6.61 µM (active)
same,activity,[6],-9%
same,"activity change, negative = inhibition",[7]; [15],-6.26%
